Measured potencies and affinities stand elsewhere. Calls of active or inactive are those of the source.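 Rule for the calls: active = every repeat test gives a fitted half-maximal cytotoxic concentration no higher than twice the top valid dose; inconclusive = repeats disagree, or a flat partial loss or poor fit; inactive = the rest, including signal rising instead.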
Assay: HEK293T cell cytotoxicity, dose response, cytotoxicity control, CellTiter-Glo luminescence, dry powder, set 2 (AID 720595)
Conditions: HEK293T viability, ATP luminescence, 72 h; series mostly up to 26 µM; activity change, negative = cytotoxicity: at the top concentration

Row | Structure (SMILES) | activity change, negative = cytotoxicity | outcome
1 | O=C(Nc1nc(-c2ccncc2)cs1)c1ccco1 | 5.54% (inactive) | 
2 | O=C(Nc1nc(-c2ccccn2)cs1)c1ccc(S(=O)(=O)N2CCOCC2)cc1 | 13.6% (inactive) | 
3 | COC(=O)c1ccc(NC(=O)CSc2ccc(-c3ccccn3)nn2)cc1 | -7.07% (inactive) | 
4 | Cc1ccc(S(=O)(=O)CCc2nnc(NC(=O)c3ccccc3)s2)cc1 | 3.04% (inactive) | 
5 | CC1CCN(S(=O)(=O)c2ccc(C(=O)Nc3nnc(C4CC4)o3)cc2)CC1 | -30.8% (inactive) | 
6 | CC1CC(C)CN(S(=O)(=O)c2ccc(C(=O)Nc3nnc(C4=COCCO4)o3)cc2)C1 (centres undefined) | 10.9% (inactive) | 
7 | O=C(CSc1ccc(-c2ccccn2)nn1)N1CCCC1 | 6.61% (inactive) | 
8 | FC(F)(F)c1cc(-c2nn[nH]n2)cc(C(F)(F)F)c1 | 16.9% (inactive) | 
9 | O=C(Nc1nnc(C2=COCCO2)o1)c1ccc(S(=O)(=O)N2CCCCC2)cc1 | -13.1% (inactive) | 
10 | Nc1nc(-c2ccccn2)nc(N)c1Cc1ccc(Cl)cc1Cl | -26.5% (inactive) | 
11 | Cc1ccc(C(=O)Nc2nc(-c3ccccn3)cs2)cc1S(=O)(=O)N1CCOCC1 | 3.37% (inactive) | 
12 | CC1CCN(S(=O)(=O)c2ccc(C(=O)Nc3nnc(-c4ccccn4)o3)cc2)CC1 | 0.61% (inactive) | 
13 | O=C(Nc1nc(-c2ccncc2)cs1)c1cccc(S(=O)(=O)N2CCOCC2)c1 | -2.67% (inactive) | 
14 | O=C(CSc1ccc(-c2ccccn2)nn1)Nc1nccs1 | -2.19% (inactive) | 
15 | CC1CCN(S(=O)(=O)c2ccc(C(=O)Nc3nnc(-c4cccs4)o3)cc2)CC1 | -32.3% (inactive) | 
16 | CC(C)Cc1nnc(NC(=O)c2cccc(S(=O)(=O)N3CCOCC3)c2)s1 | -10.6% (inactive) | 
17 | Cc1c(C(=O)N(C)C)sc2nc(-c3ccccn3)[nH]c(=O)c12 | -16.1% (inactive) | 
18 | O=C(CSc1ccc(-c2ccccn2)nn1)NC1CCCCC1 | -7.59% (inactive) | 
19 | Cc1ccc(C(=O)Nc2nc(-c3ccccc3)cs2)o1 | -2.19% (inactive) | 
20 | CC1CCN(S(=O)(=O)c2ccc(C(=O)Nc3nnc(-c4ccno4)o3)cc2)CC1 | 8.24% (inactive) | 
21 | c1ccc(-c2nc(-c3ccncc3)n[nH]2)nc1 |  | inactive
22 | Cc1cccc(NC(=O)CSc2ccc(-c3ccccn3)nn2)c1C | -22% (inactive) | 
23 | Cc1nnc(NC(=O)c2ccc(S(=O)(=O)N3CCCCC3)cc2)o1 | 3.22% (inactive) | 
24 | COc1ccc(-c2nnc(NC(=O)c3ccc(S(=O)(=O)N4CCC(C)CC4)cc3)o2)cc1 | 0.53% (inactive) | 
